Results filed as inconclusive are left out. Calls of active or inactive are those of the source. Calls follow the shape of the full dose curve.
biological target: Vitamin D3 receptor (Homo sapiens) (UniProt P11473); assay: qHTS assay for small molecule agonists of vitamin D receptor signaling (AID 588543); conditions: HEK293T VDR-UAS-bla, beta-lactamase ratio, 16 h; series mostly up to 76.8 µM
Excerpt: NIH Chemical Genomics Center [NCGC]
U.S. Environmental Protection Agency [EPA]
National Institutes of Environmental Health Sciences [NIEHS]
National Toxicology Program [NTP]
The Vitamin D receptor (VDR) is a member of nuclear hormone receptor superfamily and it plays a critical role in calcium homeostasis and bone metabolism. It plays a role in inducing cell differentiation, inhibiting cell growth and in thrombogenicity. So, VDR that mediates these effects represents a pharmacological target in prevention and treatment of hyperproliferative malignancies, such as cancer and psoriasis, cardiovascular, immunological, inflammatory and renal diseases etc.
NCGC Assay Protocol Summary
Using a beta-lactamase reporter-gene under control of Vitamin D receptor (VDR) response element, a cell-based assay [GeneBLAzer (VDR -UAS-bla assay developed by Invitrogen] was used to measure VDR ligands signaling. GeneBLAzer VDR -UAS-bla HEK293T cells were used with assay medium containing 2% charcoal-stripped FBS. The assay was performed in clear bottom black Greiner 1536-well plates. 1-alpha,25-Dihydroxy vitaminD3 was used as a positive control in the screen. Library compounds were measured for their ability to stimulate the reporter gene activity. Compounds were screened in a titration series in 1536-well format. The fluorescence intensity (405 nm excitation, 460/530 nm emission) was measured using an EnVision plate reader. Data was normalized relative to 1-alpha,25-Dihydroxy vitaminD3 control (50 nM, 100%) and DMSO only wells (basal, 0%). Concentration-response titration points for each compound were fitted to the Hill equation yielding concentrations of half-maximal stimulation (EC50) and maximal response (efficacy) values.
qHTS protocol for VDR beta-lactamase assay in agonist mode
[Step] [Parameter] [Value] [Description]
1. Reagent; 6 uL; 2000 cells/well
2. Incubation; 37 C for 5 hrs
4. Controls (1-alpha,25-Dihydroxy vitaminD3); 23 nL,
- Final concentrations of 50 nM and 15 nM in two columns
5. Incubation; 37 C for 16 hrs
6. Detection reagent; 1 uL of CCF4-dye
7. Incubation; RT for 2 hrs
8. Detection; Fluorescence; Envision plate reader

Vitamin D3 receptor (Homo sapiens), sequence (P11473 whole entry, looked up): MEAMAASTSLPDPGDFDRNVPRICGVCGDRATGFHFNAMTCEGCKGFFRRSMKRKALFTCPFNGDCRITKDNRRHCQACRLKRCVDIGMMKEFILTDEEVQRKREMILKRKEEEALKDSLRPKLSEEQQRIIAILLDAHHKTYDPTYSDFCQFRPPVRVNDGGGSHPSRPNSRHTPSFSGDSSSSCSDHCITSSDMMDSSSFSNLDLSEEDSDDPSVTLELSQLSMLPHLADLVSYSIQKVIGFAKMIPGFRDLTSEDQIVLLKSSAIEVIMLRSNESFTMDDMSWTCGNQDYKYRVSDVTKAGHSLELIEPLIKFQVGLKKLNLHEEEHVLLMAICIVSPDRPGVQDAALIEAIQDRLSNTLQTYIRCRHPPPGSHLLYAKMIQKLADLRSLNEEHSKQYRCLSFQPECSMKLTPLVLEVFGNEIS

Structure (SMILES) | outcome
N=C(N)c1ccc(OCCCCCOc2ccc(C(=N)N)cc2)cc1 | inactive
C[C@]12C=CC(=O)C=C1CC[C@@H]1[C@@H]2C(=O)C[C@@]2(C)[C@H]1CC[C@]2(O)C(=O)CO | inactive
NNC(=O)c1ccncc1 | inactive
OC(Cn1cncn1)(Cn1cncn1)c1ccc(F)cc1F | inactive
CC(=O)CC(c1ccccc1)c1c(O)c2ccccc2oc1=O (centres undefined) | inactive
Cc1nnc(NS(=O)(=O)c2ccc(N)cc2)s1 | inactive
Cc1ccnc2c1NC(=O)c1cccnc1N2C1CC1 | inactive
CC(=O)[C@H]1CC[C@H]2[C@@H]3CCC4=CC(=O)CC[C@]4(C)[C@H]3CC[C@]12C | inactive
CN(C)c1ccc(C(=C2C=CC(=[N+](C)C)C=C2)c2ccc(N(C)C)cc2)cc1 | inactive
CC[C@H](C)C(=O)O[C@H]1C[C@@H](C)C=C2C=C[C@H](C)[C@H](CC[C@@H]3C[C@@H](O)CC(=O)O3)[C@H]21 | inactive
S=P(N1CC1)(N1CC1)N1CC1 | inactive
Cc1cc(NS(=O)(=O)c2ccc(N)cc2)no1 | inactive
COc1ccc2cc3[n+](cc2c1OC)CCc1cc2c(cc1-3)OCO2 | inactive
CCc1cc(C(N)=S)ccn1 | inactive
